# High-throughput results from PubChem.
# Shown are actives, neighbours in structure and some others; about 9.5% of the full set was active somewhere.
# Tau fluor cs: Counterscreen qHTS for Inhibitors of Tau Fibril Formation, Fluorescence Polarization; Potency, µM (doses to about 57.7 µM), inactives show at the top dose activity change, negative = decrease; AID 1463, 2008; actives 0.93% (n = 280,000); tau K18 P301L Alexa594 fluorescence, heparin fibrillization; also: nearly all actives have a fitted effect of over 55% in size
#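 Human tau K18 P301L (15 uM unlabeled, 0.24 uM Alexa 594-labeled) in 100 mM sodium acetate pH 7 with 20 uM heparin, 6 hr at 37 C. ThT 30 uM added, 1 hr ambient; Alexa 594 FP and total fluorescence read at 555/632 nm.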
# ALDH1A1 block: qHTS Assay for Inhibitors of Aldehyde Dehydrogenase 1 (ALDH1A1) | actives 7.3% (n = 220,000) | Potency, µM (titrated, usually from 75.3 µM), without a hit: top-dose activity, negative = inhibition, most hits filed as inhibitors | Purified ALDH1A1, NADH fluorescence, propionaldehyde substrate | Aldehyde dehydrogenase 1A1 (Homo sapiens), P00352; active = well fitted inhibition curve with a large enough effect, not every such curve was filed as active; inconclusive = small, poorly fitted or top-dose-only effect, or another doubt; inactive = no such curve, though single readings can be large or run the other way;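 also: plate controls were no enzyme wells and a reference inhibitor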
# HPGD block: qHTS Assay for Inhibitors of HPGD (15-Hydroxyprostaglandin Dehydrogenase); 15-hydroxyprostaglandin dehydrogenase [NAD(+)] (Homo sapiens), P15428; purified HPGD, NADH fluorescence kinetic, PGE2 substrate; Potency, µM, without a hit: at the highest dose activity change, negative = inhibition, actives largely listed as inhibitors; actives 4.3% (n = 150,000); AID 894, 2007; active = well fitted inhibition curve with a large enough effect, not every such curve was filed as active; inconclusive = small, poorly fitted or top-dose-only effect, or another doubt; inactive = no such curve, though single readings can be large or run the other way
#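 NADH formation kinetics: reaction with 30 uM PGE2 and 1 mM NAD+ (final), 20 nM enzyme, Tris-HCl pH 8 with Tween 20, after 15 min compound preincubation at room temperature. Fluorescence change, last versus first of five reads.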
# Tau ThT inhib: qHTS for Inhibitors of Tau Fibril Formation, Thioflavin T Binding; recombinant tau K18 P301L, heparin-induced fibrillization, ThT fluorescence; Potency, µM (series often up to 57.4 µM), without a hit: at the top dose activity, negative = inhibition, hits mostly inhibitors; actives 2.1% (n = 270,000); also: nearly all actives have a fitted effect of over 55% in size
# Target sequence (P10636 561-689 P618L limits assumed): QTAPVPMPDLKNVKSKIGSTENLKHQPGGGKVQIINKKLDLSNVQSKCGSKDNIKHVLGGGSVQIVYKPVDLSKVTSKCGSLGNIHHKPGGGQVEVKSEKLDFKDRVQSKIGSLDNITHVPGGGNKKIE
#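 Using a mix of unlabeled (15 uM) and Alexa 594-labeled (0.24 uM) tau K18 P301L, heparin-triggered fibrillization over 6 hr at 37 C was scored by ThT fluorescence.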
# Tau FP inhib: qHTS for Inhibitors of Tau Fibril Formation, Fluorescence Polarization. Microtubule-associated protein tau (Homo sapiens), P10636. K18 P301L tau heparin fibrillization, Alexa594 FP, 6 h. Potency, µM (highest dose often 57.7 µM), inactives show at the top dose activity, negative = inhibition, most hits filed as inhibitors. actives 0.39% (n = 280,000); also: nearly all actives have a fitted effect of over 55% in size
#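 Compound effects on tau fibrillization are measured by Alexa 594 fluorescence polarization (ex 555, em 632 nm). K18 P301L tau is used at 15 uM with 0.24 uM labeled tracer, and 20 uM heparin induces aggregation over 6 hr at 37 C.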
# NPSR antagonist: qHTS Assay for Antagonists of the Neuropeptide S Receptor: cAMP Signal Transduction; Q6W5P4; CHO-NPSR cells, cAMP TR-FRET, antagonist mode; Potency, µM (highest dose often 38.3 µM), inactives show at the highest dose activity change, negative = inhibition, most hits filed as inhibitors; actives 1% (n = 220,000); also: nearly all actives have a fitted effect of over 50% in size
# Target sequence (Q6W5P4 whole entry, looked up): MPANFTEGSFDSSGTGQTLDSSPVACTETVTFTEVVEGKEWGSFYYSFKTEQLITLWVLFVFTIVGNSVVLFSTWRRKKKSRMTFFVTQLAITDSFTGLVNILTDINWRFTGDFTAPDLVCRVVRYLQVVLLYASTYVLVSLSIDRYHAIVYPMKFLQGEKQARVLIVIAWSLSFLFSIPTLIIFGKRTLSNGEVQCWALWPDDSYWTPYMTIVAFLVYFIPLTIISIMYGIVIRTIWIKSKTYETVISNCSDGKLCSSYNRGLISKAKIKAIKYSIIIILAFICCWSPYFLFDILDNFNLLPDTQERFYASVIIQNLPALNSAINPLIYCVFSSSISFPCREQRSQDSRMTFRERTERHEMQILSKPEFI
# Active calls of the source: *; ? = inconclusive; . = no result given; ! = not active in a repeat; [ ] = dose if it differs, or a comment. Unless noted, calls follow the shape of the dose curve; as a rule, active = well fitted curve in the direction sought with a large enough effect; inconclusive = small, poorly fitted or top-dose-only effect, or another doubt; inactive = no such curve, though single readings can be large; an effect the other way counts as inactive or inconclusive. Unless noted, % is scaled to controls: 0 for no effect and ±100 for the full control effect; potency is read from the fitted curve at half-maximal effect.
SMILES,Tau fluor cs,ALDH1A1 block,HPGD block,Tau ThT inhib,Tau FP inhib,NPSR antagonist
O=C1NC(=S)NC(=O)C1C/C=C/c1ccccc1,-19%,28µM*,10µM*,?,?,-7%[46.1 µM]
O=C(O)[C@H](Cc1cnc[nH]1)N1C(=O)c2ccccc2C1=O,.,-7%[13.5 µM],-1%,.,.,.
C=C(C)Cn1c(-c2cccs2)n[nH]c1=S,2%,?,.,-12%,4%,14%
CC(C)[C@@]1(NC(=O)[C@@H]2C[C@@H]3c4cccc5[nH]cc(c45)C[C@H]3N(C)C2)O[C@@]2(O)[C@@H]3CCCN3C(=O)[C@H](Cc3ccccc3)N2C1=O,2.8µM*[quencher],-3%,-4%,?,?,2µM*
O=C(c1ccc2c(c1)ncn2C1CCCCCC1)N1CCC2(CC1)OCCO2,2%,-13%,14µM*,-6%,-1%,-1%[46.1 µM]
Oc1ccc2c3c1O[C@H]1c4c(c5ccccc5n4Cc4ccccc4)C[C@@]4(O)C(C2)N(CC2CC2)CC[C@]314,?,5%,.,-17%,3%,.
CCOC(=O)c1ccc(N2C(=O)c3n[nH]c(-c4cccs4)c3C2c2ccc(C(C)(C)C)cc2)cc1 (centres undefined),-20%,.,.,-2%,?,.
Cc1ccc(C(c2nnnn2Cc2ccccc2)N2CC=C(c3ccc(F)cc3)CC2)cc1 (centres undefined),-1%,7.9µM*,-15%,-1%,1%,-20%[46.1 µM]
CN1C(=O)/C(=C/c2cccn2-c2ccc3ccccc3c2)C(=O)NC1=S,18µM*[quencher],?,14µM*,16µM*,32µM*,?
Cc1c(C=O)c2ccccc2n1Cc1ccccc1F,-18%,?,.,-14%,4%,14%
C=C(C)[C@]12C[C@@H](C)[C@@]34O[C@](Cc5ccccc5)(O[C@@H]1[C@@H]3C=C(COC(=O)Cc1ccc(O)c(OC)c1)C[C@]1(O)C(=O)C(C)=C[C@@H]41)O2,?,1%,-7%,?,12%,.
Brc1ccc2[nH]cc(/C=N/N3CCCCC3)c2c1,11µM*[quencher],-10%,-10%,?,16%,-3%
Cc1cc(C)cc(N2C(=O)NC(=O)/C(=C\c3cccn3-c3ccc(Cl)cc3)C2=O)c1,-12%,?,?,-3%,-11%,5µM*
Clc1ccc(C(Cl)(Cl)Cl)cc1Cl,.,0%,1%,.,.,.
CCOC(=O)C1CCN(/C=C2/C(=O)NC(=O)N(c3ccc(OCC)cc3)C2=O)CC1,-19%,-1%,-5%,14µM*,?,9%[46.1 µM]
CCC(=Nc1ccc(OC)cc1OC)c1c(O)n(C)c(=O)n(C)c1=O,-17%,?,35µM*,?,-6%,-9%[46.1 µM]
Cn1nc(-c2ccc(C(=O)Nc3ccc(OC(F)(F)F)cc3)cc2)c2ccccc2c1=O,-12%,.,.,12%,?,.
COc1cc2c(cc1OC)[C@@]13CCN4C=C5CCO[C@H]6CC(=O)N2[C@@H]1C6[C@H]5C[C@H]43 (some centres undefined),.,11%[13.5 µM],-9%,.,.,.
Cc1ccc(-n2c(-c3nn(C)c(C)c3Cl)n[nH]c2=S)cc1,1%,32µM*,28µM*,0%,3%,15%[46.1 µM]
O=Cc1cn(Cc2c(F)cccc2Cl)c2ccccc12,-15%,3.2µM*,.,-15%,-9%,-28%
COc1cc2c3cc1Oc1c(O)c(OC)cc4c1[C@@H](Cc1ccc(cc1)Oc1cc(ccc1O)C[C@H]3N(C)CC2)N(C)CC4,.,-5%[13.5 µM],-9%,.,.,.
COc1ccc(-n2c(-c3ccc(C)cc3)nc3ccccc3c2=O)cc1,-6%,7.9µM*,.,-9%,5%,?
O=C(O)c1cc(O)c(O)c(O)c1,4µM*[quencher],2µM*,7.1µM*!,1.3µM*,2µM*,.
COc1cc(OC)c(OC)cc1/C=C1\C(=O)NC(=O)N(Cc2ccccc2)C1=O,-22%,?,.,?,-18%,1%
C[C@H]1CCC/C=C/C2C[C@H](O)C[C@H]2[C@H](O)/C=C/C(=O)O1 (some centres undefined),-4%,-6%,2%,3%,-6%,.
SMILES,Tau fluor cs,ALDH1A1 block,HPGD block,Tau ThT inhib,Tau FP inhib,NPSR antagonist
CSCC[C@@H](N)P(C)(=O)O,.,5%[13.5 µM],-2%,.,.,.
O=[N+]([O-])c1cccc2ccccc12,.,?,-5%,.,.,.
O=C1NC(=O)N(c2ccccc2)C(=O)/C1=C/c1ccc(Sc2ccccc2)o1,-9%,0%,-18%,?,-6%,10µM*
Cc1cc(C)cc(N2C(=O)NC(=O)/C(=C\c3cccn3-c3ccccc3)C2=O)c1,0%,-8%,7.1µM*,-18%,4%,-55%
CC(=O)Nc1c2sscc-2n(C)c1=O,-18%,2%,-11%,16µM*,?,.
CCBr,.,?,1%,.,.,.
O=[N+]([O-])c1ccc(N2CCNCC2)c2ncccc12,-13%,9%,-8%,?,-2%,3%[46.1 µM]
O=S1(=O)N(Cc2ccccc2Cl)CCCN1Cc1ccccc1Cl,?,.,.,-16%,-11%,.
CN1CC[C@@]2(CCCN(C(=O)Oc3ccccc3)C2)C1,.,-3%,-5%,.,.,.
CC(C)(C)[C@]1(O)C[C@@H]2OC(=O)CC23C(=O)O[C@@H]2OC(=O)[C@H](O)C231 (some centres undefined),-7%,5%,0%,-7%,-7%,.
CC(=NCC1CCCO1)c1c(O)n(-c2ccc(C)cc2)c(=O)[nH]c1=O (centres undefined),1%,2%,-1%,-1%,-2%,1%[46.1 µM]
CN1C(=O)C(=Cc2ccc(N3CCOCC3)c([N+](=O)[O-])c2)C(=O)N(C)C1=O,-18%,?,.,?,-6%,-46%
Cc1ccc(-n2nnnc2SCC(=O)Nc2sc(C)c(C)c2C#N)cc1C,-14%,16µM*,-20%,?,3%,-13%[46.1 µM]
COC(C)C(O)(C(=O)OC1=CCN2CC[C@H](O)[C@H]12)C(C)C (some centres undefined),-9%,10%,4%,-4%,-4%,.
CC(C)c1ccc(N2C(=O)NC(=O)/C(=C\c3cnc(-c4ccccc4)nc3)C2=O)cc1,-19%,7.1µM*,25µM*,22µM*,?,-20%[46.1 µM]
Cc1ccc(C(=O)c2ccc(CC(=O)O)n2C)cc1,-2%,2%,16µM*!,-2%,10%,.
Nc1nonc1C(=O)N/N=C/c1ccc([N+](=O)[O-])o1,6%,13µM*,.,8%,3%,-14%
O=C(Nc1ccccc1)N1CC[C@@]2(CCCNC2)C1,.,-3%,-2%,.,.,.
CC(C)=CCCC(C)C1CC[C@@]2(C)C3=C(CC[C@@]12C)C1(C)CCC(O)C(C)(C)C1CC3 (some centres undefined),-12%,28µM*,-9%,?,-7%,.
O=c1c(O)c(-c2ccc(O)c(O)c2)oc2c(O)c(O)cc(O)c12,?,35µM*,18µM*,3.5µM*,7.9µM*,.
